Screening results deposited in PubChem by National Center for Advancing Translational Sciences (NCATS).
FUS suppressor = qHTS for Suppressors of FUS Proteinopathy: Primary screen using FUS-linked yeast assay; S. cerevisiae FUS-expressing, growth rescue, OD600, 24 h; Potency, µM (top dose mostly 76.6 µM), usual class: activators; actives 0.24% (n = 390,000);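 also: plate controls were DMSO vehicle for no effect and reference control for full effect; nearly all actives have a fitted effect of over 55% in size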
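S. cerevisiae expressing FUS from galactose induction served as the toxicity model. Growth after 24hr at 30C, read as absorbance at 600 nm, indicates suppression of toxicity; compounds dosed at several concentrations.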
Abeta rescue = qHTS for compounds that reverse cellular toxicity of Amyloid beta (A-beta) peptide in yeast: Primary Screen; yeast expressing A-beta42, growth rescue, OD600, 48 h; response scale: 0% DMSO, 100% iron-clioquinol control; actives 0.063% (n = 410,000); Potency, µM (highest dose often 46.1 µM), hits mostly activators; also: nearly all actives have a fitted effect of over 55% in size
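Yeast growth medium received pinned compounds, then yeast cells expressing toxic A-beta were added; plates incubated at 30 C for 48 hr. Growth read as absorbance at 600 nm, normalized to DMSO and equimolar FeCl3 plus clioquinol controls.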
TDP43 rescue = qHTS of TDP-43 Inhibitors; TDP-43 expressing yeast growth rescue, BacTiter-Glo, 24 h; Potency, µM (highest dose often 46.1 µM), for inactives: at the top dose growth rescue (activation), actives largely listed as activators; actives 1.8% (n = 410,000); AID 652104, 2013; also: % of control where 0% means no effect; nearly all actives have a fitted effect of over 50% in size
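Galactose-induced TDP-43 yeast, OD600=0.02, compound pinned; 24 hr, 30 deg C; BacTiter-Glo luminescence for growth. Inhibitors of TDP-43 toxicity read as activators.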
aSyn rescue = qHTS of alpha-syn Inhibitors. Yeast expressing alpha-synuclein, growth rescue, BacTiter-Glo, 24 h. Potency, µM (top dose mostly 46.1 µM), inactives show top-dose growth rescue (activation), hits mostly activators. actives 0.14% (n = 370,000). AID 652106, 2013; also: % of control where 0% means no effect; nearly all actives have a fitted effect of over 65% in size
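Readout is rescue of growth in alpha-synuclein-expressing yeast, so inhibitors of toxicity appear as activators. Growth after 24 hr at 30 deg C in galactose medium is quantified by luminescence.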
The depositor's hits bear a star; i = inactive; ? = inconclusive; / = no result shown; ! = not active in a repeat; [ ] = remark or other dose. Sampled rows, rich in hits. Any-hit rate of the full collection: about 2.1%. Calls follow the shape of the dose curve; as a rule, active = well fitted curve in the direction sought with a large enough effect; inconclusive = small, poorly fitted or top-dose-only effect, or another doubt; inactive = no such curve, though single readings can be large; an effect the other way counts as inactive or inconclusive. Potency is read from the fitted curve at half-maximal effect.

SMILES	FUS suppressor	Abeta rescue	TDP43 rescue	aSyn rescue
C#CCNC(=O)C[C@H]1C[C@@]2(C(=O)OC)C(=C[C@H](C(C)(C)C)O[C@@H]2C)N(Cc2ccc(Cl)cc2Cl)C1=O	17.8µM*	/	/	/
C[C@H]1[C@H](N)CC[C@@]23CCCN2C(=O)CCC[C@@H]13	i	/	/	/
COC(=O)c1ccccc1NC(=S)NC(=O)C1CC1	i	i	-5.9%	-5.4%
CCOc1ccc(CCNC(=O)Cn2ccc3cc(S(=O)(=O)N4CCCCC4)ccc32)cc1	17.8µM*	i	12.1%	/
Fc1ccccc1-c1ccc(-c2nc3ccc(Cl)cn3c2Nc2ccc(Cl)cc2)o1	/	/	/	-45.5%
O=C(NCc1cccc(Cl)c1)c1cc(COc2ccc3ncccc3c2)on1	i	i	14.1µM*	-10.9%
COc1ccc(OC[C@@H](O)CN2CCC(C(O)(c3ccccc3)c3ccccc3)CC2)cc1	i	/	/	/
CC1(C(=O)NS(=O)(=O)c2ccccc2Cl)CCN1C(=O)C1(c2ccc(Cl)cc2)CC1 (stereo unspecified)	i	i	35.5µM*	2.0%
COc1ccccc1OCC(=O)Nc1ccccc1C(=O)NCc1ccco1	i	i	2.9%	0.6%
Cc1cc(C)nc(N(C#N)CCOc2ccc(Cl)cc2)n1	i	i	17.8µM*	-43.2%
O=C(O)CSc1ncnc2c1oc1ccccc12	i	i	-13.8%	-0.4%
CCCC(=O)Nc1ccc2c(c1)C(=O)N(C)[C@H]1CC[C@@H](CC(=O)OC)O[C@@H]1CO2	i	/	/	/
CC(C)CN1CN2CCc3ccccc3C2CS1(=O)=O (stereo unspecified)	i	/	/	/
CC(C)c1cc(-c2nc(-c3ccc(Br)cc3)no2)n[nH]1	i	i	?	/
Cc1ccc(S(=O)(=O)N(CC(O)Cn2c3ccccc3c3ccccc32)c2cccc(C(=O)NCCO)c2)cc1 (stereo unspecified)	20µM*	i	13.3%	-5.0%
N/C(=N\OC(=O)c1ccccc1Cl)c1ccncc1	i	i	25.1µM*	6.7%
CCOC(=O)N1CCN(Cc2nc3cc(NC(=O)c4ccccc4Cl)ccc3n2C(C)C)CC1	i	i	-2.8%	/
Cc1c(Cl)cccc1NC(=S)NCCc1ccc(C(F)(F)F)cc1	i	?	14.1µM*	-1.2%
Cc1cnc(NC(=O)CSc2ccc(Cl)cc2)s1	i	?	11.2µM*	2.8%
Cc1cc(O)c2c(C)c(CC(=O)NCc3ccccc3Cl)c(=O)oc2c1	i	i	11.1%	/
COC(=O)C1CN(Cc2cn(Cc3ccc(OC)cc3)nn2)CCS(=O)(=O)N1Cc1ccc(F)cc1 (stereo unspecified)	i	/	/	/
Cc1noc(C)c1COc1ccc(CC(=O)NCCc2ccccc2)cc1	i	i	0.7%	5.5%
CC(C)c1ccc(OC[C@@H](O)CN2CCC(C(O)(c3ccccc3)c3ccccc3)CC2)cc1	i	/	/	/
COc1ccc(NC(=O)CSc2ncnc3scc(-c4ccc(C)cc4)c23)cc1OC	i	/	/	/
C=CCC[C@@H](Cc1ccc(F)cc1)C(=O)OC[C@H]1CCCN1C(=O)[C@@H](CC=C)CC(=O)N[C@H](CO)Cc1ccccc1	?	i	19.3%	-1.0%
SMILES	FUS suppressor	Abeta rescue	TDP43 rescue	aSyn rescue
CC[C@@]1(c2ccccc2OC)ON(c2ccccc2C(F)(F)F)C1=O	i	i	17.8µM*	6.5%
NC(=O)C1=CN(C2OC(COP(=O)(O)OP(=O)(O)OC[C@H]3O[C@@H](n4cnc5c(N)ncnc54)[C@H](OP(=O)(O)O)[C@@H]3O)C(O)C2O)C=CC1 (stereo partly specified)	/	/	/	-1.5%
COc1cccc2c(Cl)c(CC=C(Cl)Cl)c(C)nc12	i	i	11.2µM*	-18.4%
O=C(COCc1cc(-c2ccc3c(c2)OCO3)on1)N1CCN(c2cccc(C(F)(F)F)c2)CC1	i	i	35.5µM*!	18.6%
O=S(=O)(NCCc1csc(-c2cccc(F)c2)n1)c1cc(F)ccc1F	i	?	2.51µM*	/
O=C(COC(=O)/C=C/c1ccccc1)NC1CC1	i	i	17.8%	-10.1%
COc1ccc(Nc2nc(-c3cccs3)cs2)c(OC)c1	i	i	12.6µM*	/
CC(=O)c1sc2nc(C)c3c(c2c1N)CCCC3	i	i	12.6µM*	17.8µM*
CCc1nc2c(OCC(=O)c3ccc(Cl)cc3Cl)cccn2c1N(C)C(=O)c1ccncc1	i	i	8.7%	-5.4%
COc1ccc(NC(=S)Nc2cccc([N+](=O)[O-])c2)cc1	i	i	?	0.1%
COCCN=c1scc(-c2cc(OC)c(OC)c(OC)c2)n1/N=C/c1c(C)[nH]c2ccccc12	12.6µM*	i	22.4µM*	-17.6%
CCCCc1ccc(NC(=S)NCC2CCCO2)cc1 (stereo unspecified)	i	12.6µM*	-2.5%[0.397 µM]	-11.9%
CC(C)Sc1cc(N2CCCC2)nc(-c2ccccc2Cl)n1	i	i	14.1µM*	12.5%
O=C(c1ccc(COc2ccccc2)o1)N1CCN(S(=O)(=O)c2ccccc2Cl)CC1	i	i	15.8µM*	0.5%
CCC(C)[C@H](NC(=O)OC(C)(C)C)C(=O)N/N=C/C1=Cc2ccccc2OC1 (stereo partly specified)	28.2µM*	i	-18.9%	0.0%
Fc1ccc(Nc2nc(NCc3ccco3)nc3nccnc23)cc1	/	/	/	0.1%
Fc1ccc(CNC(=S)Nc2ccc(Cl)cc2)cc1	i	i	?	0.0%
Cc1cc(=O)oc2c(C)c3occc3cc12	i	?	2.51µM*	?
Cc1ccccc1Nc1nc2ccccc2s1	/	i	20µM*	-1.5%
N#Cc1cccc(S(=O)(=O)N2CCN(c3nc(-c4cccs4)nc4ccccc34)CC2)c1	/	/	/	5.7%
CCCCCCOC(=O)c1ccc(N)cc1	i	i	12.6µM*	1.7%
Clc1ccc(CSc2nnc(-c3ccncc3)o2)cc1	i	i	6.31µM*	/
COC(=O)c1cc(-c2ccc(C(C)(C)C)cc2)c(=O)n2c1CCC2	i	/	/	/
Cc1cccc(Cn2c(-c3ccccc3)nc3ccccc32)c1	i	i	14.1µM*	/
CCCCCc1ccc(NC(=O)O[C@@H]2CC[C@@]34CCCN3C(=O)CCC[C@H]4C2)cc1	22.4µM*	/	/	/
Cc1[nH]nc2c1-c1nc3ccccc3nc1C(C)(C)C2	i	i	22.4µM*	-0.3%
CC1CCc2nc(NC(=O)CN3CCN(c4ccc(F)cc4)CC3)sc2C1 (stereo unspecified)	?	i	15.8µM*	-4.9%
